# Data from PubChem BioAssay (NCATS).
# Values joined by “and” are separate entries in the source; they are usually repeats but may differ in a detail not shown here. Equal entries are not always repeated. Records with an inconclusive call do not appear. A call without a number means that no potency is given here. More than one record can exist for a structure, and the calls need not agree. Active and inactive are the calls of the source. Calls follow the shape of the dose curve; as a rule, active = well fitted curve in the direction sought with a large enough effect; inconclusive = small, poorly fitted or top-dose-only effect, or another doubt; inactive = no such curve, though single readings can be large; an effect the other way counts as inactive or inconclusive.
# Experiments:
# [1] = biological target: ATP-dependent 6-phosphofructokinase (Trypanosoma brucei brucei) (UniProt O15648); test: qHTS Assay to Find Inhibitors of T. brucei phosphofructokinase: hit validation (AID 492961);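 also: luminescence reports ADP formed as PFK phosphorylates fructose-6-phosphate with ATP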
# Method in brief: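 Measures ADP output of PFK (1.25 nM) at 0.1 mM ATP, 0.5 mM F6P, pH 8.0 TEA buffer with 5 mM MgCl2. No-enzyme wells define full inhibition; uninhibited enzyme wells define zero.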
# [2] = qHTS profiling for inhibitors of Plasmodium falciparum proliferation (AID 504749); also: potency is read from the fitted curve at half-maximal effect; as to all read-outs here: nearly all actives have a fitted effect of over 60% in size; conditions: P. falciparum in erythrocytes, SYBR Green DNA, 72 h; for activity, negative = inhibition: at 28.7 µM (top of the series)
# Method in brief: (§1)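 Three-day growth assay of blood-stage parasites in erythrocytes (0.3% parasitemia, 2.5% hematocrit) at 37 C, 5% CO2, quantified by SYBR Green DNA staining after overnight detergent lysis.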
# [3] = tested on: AA1029; test: as above; conditions: P. falciparum in erythrocytes, SYBR Green DNA, 72 h; series mostly up to 28.7 µM
# Method in brief: as §1
# [4] = tested on: AS120; test: as above; conditions: P. falciparum in erythrocytes, SYBR Green DNA, 72 h; series mostly up to 28.7 µM
# Method in brief: as §1
# [5] = tested on: ATS189; test: as above; conditions: P. falciparum in erythrocytes, SYBR Green DNA, 72 h; series mostly up to 28.7 µM
# Method in brief: as §1
# [6] = tested on: CP185; test: as above; conditions: P. falciparum in erythrocytes, SYBR Green DNA, 72 h; series mostly up to 28.7 µM
# Method in brief: as §1
# [7] = tested on: CP211; test: as above; conditions: P. falciparum in erythrocytes, SYBR Green DNA, 72 h; series mostly up to 28.7 µM
# Method in brief: as §1
# [8] = tested on: CP217; test: as above; conditions: P. falciparum in erythrocytes, SYBR Green DNA, 72 h; series mostly up to 28.7 µM
# Method in brief: as §1
# [9] = tested on: CP238; test: as above; conditions: P. falciparum in erythrocytes, SYBR Green DNA, 72 h; series mostly up to 28.7 µM
# Method in brief: as §1
# [10] = tested on: CP252; test: as above; conditions: P. falciparum in erythrocytes, SYBR Green DNA, 72 h; series mostly up to 28.7 µM
# Method in brief: as §1
# [11] = tested on: CP262; test: as above; conditions: P. falciparum in erythrocytes, SYBR Green DNA, 72 h; series mostly up to 28.7 µM
# Method in brief: as §1
# [12] = tested on: CP265; test: as above; conditions: P. falciparum in erythrocytes, SYBR Green DNA, 72 h; series mostly up to 28.7 µM
# Method in brief: as §1
# [13] = tested on: CP269; test: as above; conditions: P. falciparum in erythrocytes, SYBR Green DNA, 72 h; series mostly up to 28.7 µM
# Method in brief: as §1
# [14] = tested on: CP286; test: as above; conditions: P. falciparum in erythrocytes, SYBR Green DNA, 72 h; series mostly up to 28.7 µM
# Method in brief: as §1
# [15] = tested on: CP329; test: as above; conditions: P. falciparum in erythrocytes, SYBR Green DNA, 72 h; series mostly up to 28.7 µM
# Method in brief: as §1
# [16] = tested on: DFO2036; test: as above; conditions: P. falciparum in erythrocytes, SYBR Green DNA, 72 h; series mostly up to 28.7 µM
# Method in brief: as §1
# [17] = tested on: ECU; test: as above; conditions: P. falciparum in erythrocytes, SYBR Green DNA, 72 h; series mostly up to 28.7 µM
# Method in brief: as §1
# [18] = tested on: N140; test: as above; conditions: P. falciparum in erythrocytes, SYBR Green DNA, 72 h; series mostly up to 28.7 µM
# Method in brief: as §1
# [19] = tested on: TAB109; test: as above; conditions: P. falciparum in erythrocytes, SYBR Green DNA, 72 h; series mostly up to 28.7 µM
# Method in brief: as §1
# [20] = tested on: FAB9; test: as above; conditions: P. falciparum in erythrocytes, SYBR Green DNA, 72 h; series mostly up to 28.7 µM
# Method in brief: as §1
# Chain of ATP-dependent 6-phosphofructokinase (Trypanosoma brucei brucei) (O15648 whole entry, looked up): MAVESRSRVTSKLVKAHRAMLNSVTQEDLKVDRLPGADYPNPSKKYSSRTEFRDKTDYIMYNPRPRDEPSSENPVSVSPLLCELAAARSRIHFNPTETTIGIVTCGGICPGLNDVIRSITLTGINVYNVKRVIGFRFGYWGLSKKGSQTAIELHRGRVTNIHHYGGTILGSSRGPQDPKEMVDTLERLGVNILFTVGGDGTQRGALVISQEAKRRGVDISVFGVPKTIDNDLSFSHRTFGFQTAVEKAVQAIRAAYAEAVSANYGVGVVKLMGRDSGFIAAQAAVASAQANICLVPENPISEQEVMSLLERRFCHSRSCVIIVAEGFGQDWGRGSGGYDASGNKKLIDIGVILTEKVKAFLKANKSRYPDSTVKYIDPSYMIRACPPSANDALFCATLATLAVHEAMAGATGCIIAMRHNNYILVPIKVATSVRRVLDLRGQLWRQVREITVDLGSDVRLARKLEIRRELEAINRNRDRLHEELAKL
compound,measurement,setting,value
C[C@]12C=CC(=O)N[C@@H]1CC[C@@H]1C2CC[C@]2(C)C(C(=O)Nc3cc(C(F)(F)F)ccc3C(F)(F)F)CC[C@@H]12 (stereo partly drawn),Potency,[1],inactive
same,"activity, negative = inhibition",[2]; parasite line A,-5.45% (inactive)
same,Potency,[2]; parasite line B,11.2 µM (active)
same,Potency,[3],inactive
same,Potency,[4],inactive
same,Potency,[5],inactive
same,Potency,[6],inactive
same,Potency,[7],inactive
same,Potency,[8],inactive
same,Potency,[9],inactive
same,Potency,[10],inactive
same,Potency,[11],inactive
same,Potency,[12],inactive
same,Potency,[13],inactive
same,Potency,[14],6.31 µM (active)
same,Potency,[15],inactive
same,Potency,[16],inactive
same,Potency,[17],inactive
same,Potency,[18],inactive
same,Potency,[19],inactive
C#C[C@@]1(O)CC[C@@H]2[C@H]3CCC4=C/C(=N\O)CC[C@H]4[C@@H]3CC[C@]21CC,Potency,[1],inactive
same,"activity, negative = inhibition",[2]; parasite line A,-13.3% (inactive)
same,"activity, negative = inhibition",[2]; parasite line B,-2.2% (inactive)
same,Potency,[3],inactive
same,Potency,[4],inactive
same,Potency,[5],inactive
same,Potency,[6],inactive
same,Potency,[7],inactive
same,Potency,[8],inactive
same,Potency,[9],inactive
same,Potency,[10],inactive
same,Potency,[11],inactive
same,Potency,[12],inactive
same,Potency,[13],inactive
same,Potency,[14],inactive
same,Potency,[15],inactive
same,Potency,[16],inactive
same,Potency,[17],inactive
same,Potency,[20],inactive
same,Potency,[18],inactive
same,Potency,[19],inactive
CCOC(=O)C(CCc1ccccc1)NC(C)C(=O)N1Cc2cc(OC)c(OC)cc2CC1C(=O)O (stereo not drawn),Potency,[1],inactive
same,"activity, negative = inhibition",[2]; parasite line A,-6.17% (inactive)
same,"activity, negative = inhibition",[2]; parasite line B,-28.7% (inactive)
same,Potency,[4],5.01 µM (active)
same,Potency,[5],inactive
same,Potency,[6],inactive
same,Potency,[7],inactive
same,Potency,[9],inactive
same,Potency,[10],inactive
same,Potency,[11],inactive
same,Potency,[12],inactive
same,Potency,[13],inactive
same,Potency,[14],inactive
same,Potency,[15],inactive
same,Potency,[16],inactive
same,Potency,[17],5.01 µM (active)
same,Potency,[20],inactive
same,Potency,[18],3.55 µM (active)
same,Potency,[19],inactive
CNC1=CN(O)C(c2ccccc2)=c2cc(Cl)ccc2=N1,Potency,[1],inactive
same,Potency,[2]; parasite line A,3.55 µM (active)
same,Potency,[2]; parasite line B,2.24 µM (active) and 11.2 µM (active)
same,Potency,[4],11.2 µM (active) and inactive
same,Potency,[5],4.47 µM (active)
same,Potency,[7],4.26 µM (active)
same,Potency,[9],inactive
same,Potency,[10],8.91 µM (active)
same,Potency,[11],inactive
same,Potency,[12],6.31 µM (active)
same,Potency,[13],3.79 µM (active)
same,Potency,[14],4.47 µM (active)
same,Potency,[15],3.79 µM (active) and inactive
same,Potency,[16],3.16 µM (active)
same,Potency,[20],2.51 µM (active)
same,Potency,[19],3.55 µM (active)
C[C@]12CCC(=O)C=C1[C@@H]1C[C@H]1[C@H]1[C@@H]3[C@@H]4C[C@H]4[C@@]4(CCC(=O)O4)[C@@]3(C)CC[C@@H]12,Potency,[1],inactive
same,"activity, negative = inhibition",[2]; parasite line A,-2.83% (inactive)
same,"activity, negative = inhibition",[2]; parasite line B,-11.7% (inactive)
same,Potency,[3],inactive
same,Potency,[4],inactive
same,Potency,[5],inactive
same,Potency,[6],inactive
same,Potency,[7],inactive
same,Potency,[8],inactive
same,Potency,[9],inactive
same,Potency,[10],inactive
same,Potency,[11],inactive
same,Potency,[12],inactive
same,Potency,[13],inactive
same,Potency,[14],inactive
same,Potency,[15],inactive
same,Potency,[16],inactive
same,Potency,[17],inactive
same,Potency,[20],inactive
same,Potency,[18],inactive
same,Potency,[19],inactive
CC(C)CCCC(C)C1CC(=O)C2=C3CCC4CC(O)CCC4(C)C3CCC21C (stereo not drawn),Potency,[1],inactive
same,"activity, negative = inhibition",[2]; parasite line A,4.35% (inactive)
same,"activity, negative = inhibition",[2]; parasite line B,-0.553% (inactive)
same,Potency,[3],inactive
same,Potency,[4],inactive
same,Potency,[5],inactive
same,Potency,[6],inactive
same,Potency,[7],inactive
same,Potency,[8],inactive
same,Potency,[9],inactive
same,Potency,[10],inactive
same,Potency,[11],inactive
same,Potency,[12],inactive
same,Potency,[13],inactive
same,Potency,[15],inactive
same,Potency,[16],inactive
same,Potency,[17],inactive
same,Potency,[20],inactive
same,Potency,[18],inactive
same,Potency,[19],inactive
CC1(C)SC2[C@@H](N=CN3CCCCCC3)C(=O)N2[C@H]1C(=O)O (stereo partly drawn),Potency,[1],inactive
same,"activity, negative = inhibition",[2]; parasite line A,0.0196% (inactive)
same,"activity, negative = inhibition",[2]; parasite line B,-13% (inactive)
same,Potency,[3],inactive
same,Potency,[4],inactive
same,Potency,[5],inactive
same,Potency,[6],inactive
same,Potency,[7],inactive
same,Potency,[8],inactive
same,Potency,[9],inactive
same,Potency,[10],inactive
same,Potency,[11],inactive
same,Potency,[12],inactive
same,Potency,[13],inactive
same,Potency,[14],inactive
same,Potency,[15],inactive
same,Potency,[16],inactive
same,Potency,[17],inactive
same,Potency,[20],inactive
same,Potency,[18],inactive
same,Potency,[19],inactive
CCN(CC)C(=O)[C@@]1(c2ccccc2)C[C@@H]1CN,Potency,[1],inactive
same,"activity, negative = inhibition",[2]; parasite line A,3.47% (inactive)
same,"activity, negative = inhibition",[2]; parasite line B,2.1% (inactive)
same,Potency,[3],inactive
same,Potency,[4],inactive
same,Potency,[5],inactive
same,Potency,[6],inactive
same,Potency,[7],inactive
same,Potency,[8],inactive
same,Potency,[9],inactive
same,Potency,[10],inactive
same,Potency,[11],inactive
same,Potency,[12],inactive
same,Potency,[13],inactive
same,Potency,[14],inactive
same,Potency,[15],inactive
same,Potency,[16],inactive
same,Potency,[17],inactive
same,Potency,[20],inactive
same,Potency,[18],inactive
